This passage reports growth results from the supplement of paper PMC9262897, “Low-cost anti-mycobacterial drug discovery using engineered E. coli” (Nature Communications, 2022).

Structures can show the parent of a compound that is named as a salt. ± gives the standard deviation of the averaged measurements.

The test concerns E. coli TESEC Alr+ wild-type control. Put plainly: growth (OD600 after 10 h); higher = more growth (less inhibition). Conditions: compound 0.1 mM; raw OD600 reference: median of DMSO wells 0.49, cell-free background 0.052. On the procedure: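 TESEC Mtb Alr E. coli (ΔaraC ΔtolC ΔentC Δalr ΔdadX, arabinose-inducible Mtb Alr) or the Alr+ wild-type control strain, grown in defined M9-fructose medium without D-alanine in 96-well plates with Prestwick library compounds at 0.1 mM and 1% DMSO. Low Alr induction is 0.1 µM arabinose and high induction is 10 mM arabinose.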
Compound `O=P1(N(CCCl)CCCl)NCCCO1` (stereo not given) [Cyclophosphamide] showed a growth of 0.57 ± 0.069.

In turn, `CC(C)c1cccc(C(C)C)c1O` [Propofol] gave a growth of 0.55 ± 0.038.

Turning to `CN1[C@@H]2CC[C@H]1C[C@@H](OC(=O)[C@H](CO)c1ccccc1)C2` [Hyoscyamine (L)], the growth is 0.468 ± 0.045.

`Oc1ccc2c3c1O[C@H]1[C@@H](O)CC[C@@]4(O)[C@@H](C2)N(CC2CCC2)CC[C@]314` [Nalbuphine hydrochloride] came in with a growth of 0.515 ± 0.011.

`COc1ccc(Cc2nccc3cc(OC)c(OC)cc23)cc1OC` [Papaverine hydrochloride] registered a growth of 0.579 ± 0.04.

In turn, `CCC(=O)O[C@@](Cc1ccccc1)(c1ccccc1)[C@@H](C)CN(C)C` [Levopropoxyphene napsylate] displayed a growth of 0.566 ± 0.042.

`CC(C)(C)NCC(O)c1ccccc1Cl` (stereo not given) [Tulobuterol] showed a growth of 0.507 ± 0.082.

For `c1ccc2nc(N3CCNCC3)ccc2c1` [Quipazine dimaleate salt], the growth amounted to 0.47 ± 0.0099.

As to `NC(=O)CN1CCCC1=O` [Piracetam], the growth is 0.491 ± 0.12.

`CC[C@@H](C(N)=O)N1CCCC1=O` [Levetiracetam] had a growth of 0.453 ± 0.03.

As for `NCC(CC(=O)O)c1ccc(Cl)cc1` (racemic) [Baclofen (R,S)], the growth is 0.456 ± 0.038.

Turning to `C[C@@H]1C[C@@H]([C@H](O)CC2CC(=O)NC(=O)C2)C(=O)[C@@H](C)C1` [Cycloheximide], the growth was found to be 0.529 ± 0.06.

With `C[N+]1([O-])[C@@H]2C[C@@H](OC(=O)[C@H](CO)c3ccccc3)C[C@H]1[C@@H]1O[C@@H]12` (stereo not given in full) [Scopolamin-N-oxide hydrobromide], the growth was determined as 0.472 ± 0.045.

As to `C=CCC1(CC(C)C)C(=O)NC(=O)NC1=O` [Butalbital], the growth was 0.516 ± 0.029.

`C[N+]12CCC(CC1)C(OC(=O)C(O)(c1ccccc1)c1ccccc1)C2` (stereo not given) [Clidinium bromide] registered a growth of 0.611 ± 0.031.

On to `CC(C)CC(N(C)C)C1(c2ccc(Cl)cc2)CCC1` (stereo not given) [Sibutramine HCl], for which the growth stood at 0.602 ± 0.091.

`CN1CCN(C(=O)OC2c3nccnc3C(=O)N2c2ccc(Cl)cn2)CC1` (stereo not given) [Zopiclone]: the growth was determined as 0.454 ± 0.011.

On to `c1ccc2c(c1)Nc1ccccc1S2` [Phenothiazine], for which the growth came to 0.457 ± 0.0082.

On to `C[C@]12CC[C@@H](O)C[C@H]1CC[C@@H]1[C@@H]2CC[C@]2(C)C(=O)CC[C@@H]12` [3-alpha-Hydroxy-5-beta-androstan-17-one], for which the growth amounted to 0.262 ± 0.011.

The compound `OC(c1ccccc1)(c1ccccc1)C1CCNCC1` [Azacyclonol] had a growth of 0.523 ± 0.032.

For the compound `CCCC(C)(COC(N)=O)COC(=O)NC(C)C` (stereo not given) [Carisoprodol], the growth was found to be 0.594 ± 0.082.

The compound `C[C@]12C/C(=C/O)C(=O)C[C@@H]1CC[C@@H]1[C@@H]2CC[C@@]2(C)[C@H]1CC[C@]2(C)O` [Oxymetholone] gave a growth of 0.462 ± 0.01.

For the compound `CC(C)[N+](C)(CCC(C(N)=O)(c1ccccc1)c1ccccc1)C(C)C` [Isopropamide iodide], the growth is 0.516 ± 0.045.

`CCC1(CC)C(=O)C=CNC1=O` [Pyrithyldione] gave a growth of 0.458 ± 0.024.

Turning to `O=c1[nH]c2ccccc2n1CCCN1CCC(n2c(=O)[nH]c3cc(Cl)ccc32)CC1` [Domperidone], the growth was 0.406 ± 0.011.

`COc1cc2c(cc1OC)C(C)NCC2` (stereo not given) came in with a growth of 0.453 ± 0.034.

Compound `CN1[C@@H]2CC[C@H]1C[C@@H](OC1c3ccccc3CCc3ccccc31)C2` [Deptropine citrate] had a growth of 0.04883 ± 0.00038.

Turning to `CC(=O)OCC1=C(C(=O)O)N2C(=O)[C@@H](N)[C@H]2SC1` [Cephalosporanic acid, 7-amino], the growth was 0.649 ± 0.029.

The compound `CC[C@@H](CO)NC(=O)[C@@H]1C=C2c3cccc4[nH]cc(c34)C[C@H]2N(C)C1` [Methylergometrine maleate] showed a growth of 0.523 ± 0.018.

Compound `O=C1CC[C@@]2(O)[C@H]3Cc4ccc(O)c5c4[C@@]2(CCN3CC2CC2)[C@H]1O5` [Naltrexone hydrochloride dihydrate] came in with a growth of 0.496 ± 0.022.

Compound `CN(C)C(=O)Oc1ccc[n+](C)c1` [Pyridostigmine iodide] returned a growth of 0.436 ± 0.011.

As to `C[C@]12COC(=O)C[C@@H]1CC[C@@H]1[C@@H]2CC[C@@]2(C)[C@H]1CC[C@]2(C)O` [Oxandrolone], the growth amounted to 0.435 ± 0.042.

Take `COc1ccc(CN2CCNCC2)c(OC)c1OC` [Trimetazidine dihydrochloride]: the growth worked out at 0.584 ± 0.012.

With `CCOC(=O)c1cncn1[C@H](C)c1ccccc1` [Etomidate], the growth is 0.397 ± 0.013.

Take `CCN[C@@H](C)Cc1cccc(C(F)(F)F)c1` [Dexfenfluramine hydrochloride]: the growth stood at 0.466 ± 0.025.

With `NC(=O)C[S+]([O-])C(c1ccccc1)c1ccccc1` (stereo not given) [Modafinil], the growth amounted to 0.634 ± 0.016.

Take `NC(=O)OCCCc1ccccc1` [Phenprobamate]: the growth amounted to 0.562 ± 0.087.

For the compound `CCC1(c2cccc(O)c2)CCCCN(C)C1` (stereo not given) [Meptazinol hydrochloride], the growth came to 0.643 ± 0.03.

In the case of `CN(C)[C@@H]1C(=O)C(C(N)=O)=C(O)[C@@]2(O)C(=O)C3=C(O)c4c(O)cccc4[C@@](C)(O)[C@H]3[C@H](O)[C@@H]12` [Oxytetracycline dihydrate], the growth is 0.0551 ± 0.00064.

As for `CC[C@@]1([C@@H]2O[C@@H]([C@H]3O[C@@](O)(CO)[C@H](C)C[C@@H]3C)C[C@@H]2C)CC[C@H]([C@]2(C)CC[C@]3(C[C@H](O)[C@@H](C)[C@@H]([C@@H](C)[C@@H](OC)[C@H](C)C(=O)O)O3)O2)O1` [Monensin sodium salt], the growth is 0.408 ± 0.05.
